Drawing on PubChem BioAssay, this text covers composite z-score and z-score for 6 molecules.

Active and inactive are the calls of the source.

The subject of test [1] is Plasmodium falciparum Sir2 (PF13_0152, Sir2A). Kind of test: Plasmodium falciparum Sir2A binding compounds – biochemical, small-molecule microarray, 635 nm fluorescence, primary screen (AID 1098).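 Further: score merges spot fluorescence intensity with its signal-to-noise ratio.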 The note with it: fluorescence 635 nm, higher = more signal.
The nature of test [2]: probe aDKK1 binding to arrayed compounds – biochemical, biotinylated probe, 635/667 nm fluorescence, primary screen (AID 1099).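 Further: score merges 667nm spot fluorescence with signal to noise across triplicate slides.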 The conditions noted are these: small-molecule microarray, higher = more signal.
A short description of test [3]: probe aCHRDL2 binding to arrayed compounds – biochemical, biotinylated probe, 635/667 nm fluorescence, primary screen (AID 1100). The note with it: small-molecule microarray, higher = more signal.
Test [4] can be described thus: change in splice reporter luminescence, either direction, cell-based, HEK293, spliceosome inhibition project, primary screen (AID 1101).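 Further: HEK293 cells carrying a splicing-competent luciferase reporter gene; test concentration not given here.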 The conditions noted are these: HEK293 splicing luciferase reporter, 24 h, higher = more signal, called active from +8 up or from −8 down. In general terms: Reporter assays use an easily measured gene product as a stand-in for the process of interest.

Test [5] addresses Fibroblast growth factor 10 (Homo sapiens) (UniProt O15520). Kind of test: compounds binding fibroblast growth factor 10 – biochemical, small-molecule microarray, 635 nm fluorescence, primary screen (AID 1102). The note with it: FGF10 binding, fluorescence 635 nm, higher = more signal.
For test [6], the system named is glycogen synthase kinase-3 (GSK3A per assay name; protocol says GSK3B). Kind of test: compounds binding glycogen synthase kinase-3 – biochemical, small-molecule microarray, 635 nm fluorescence, GSK3A, primary screen (AID 1103). Further: the record names both GSK3A and GSK3B. The note with it: fluorescence 635 nm, higher = more signal.
Test [7] addresses Epidermal growth factor receptor (Homo sapiens) (UniProt P00533). Kind of test: compounds binding epidermal growth factor receptor – biochemical, small-molecule microarray, 635 nm fluorescence, primary screen (AID 1104).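 Further: score merges 667 nm emission intensity with spot signal to noise over triplicate slides.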 The conditions noted are these: EGFR binding, higher = more signal.
In test [8] the target is Follistatin-related protein 3 (Homo sapiens) (UniProt O95633). Kind of test: compounds binding follistatin-related protein 3 – biochemical, small-molecule microarray, 635 nm fluorescence, primary screen (AID 1105).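 Further: score merges emission near 667 nm and signal to noise per printed spot across three slides.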 The note with it: FSTL3 binding, higher = more signal.
Test [9] concerns the target Dickkopf-related protein 1 (Homo sapiens) (UniProt O94907). Kind of test: small molecules binding DKK1 protein – biochemical, small-molecule microarray, 635 nm fluorescence scan, primary screen (AID 1106).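 Further: score merges emission near 667 nm with signal to noise over three replicate slides.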 The note with it: higher = more signal.
Test [10] has as its system Inhibin beta A chain (activin A). Kind of test: small molecules binding activin A – biochemical, small-molecule microarray, 635 nm fluorescence scan, primary screen (AID 1107).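 Further: mouse activin A protein probed at 4.33 µg/mL on printed slides; score merges bound-protein fluorescence near 667 nm with spot signal-to-noise.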 The conditions noted are these: INHBA, higher = more signal.
Test [11] has as its system Human papillomavirus type 1a protein E7 (residues 44-93). Kind of test: small molecules binding HPV E7 44-93 – biochemical, small-molecule microarray, residues 44-93, 635 nm fluorescence, primary screen (AID 1108).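 Further: E7 fragment applied at 1 µg/mL in TBST for 1 h at 4 C; score combines spot fluorescence with its signal to noise ratio.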 The note with it: fluorescence 635 nm, higher = more signal.
The nature of test [12]: hepatitis C replication reporter changes, two-sided – Huh7 cells, luciferase reporter, HCV replication inhibitor project, primary screen (AID 1109).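 Further: huh7 hepatoma cells harbouring a luciferase neomycin HCV replicon reporter; luciferase luminescence as measure of HCV replicon replication; test concentration not given here.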 The note with it: Huh7 HCV replicon luciferase reporter, 48 h; higher = more signal.
Test [13] has as its target Left-right determination factor 2 (Homo sapiens) (UniProt O00292). Kind of test: small molecules binding LEFTY2 protein – biochemical, small-molecule microarray, 635 nm fluorescence scan, primary screen (AID 1110). The note with it: higher = more signal.
Test [14] addresses Calmodulin-1 (Homo sapiens) (UniProt P0DP23). Kind of test: small molecules binding calmodulin-1 with EGTA – biochemical, small-molecule microarray, Cy5-labelled CALM1, profiling panel (AID 1111).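 Further: labelled calmodulin applied in Tris saline Tween buffer holding calcium plus EGTA and DTT.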 The note with it: Cy5-CALM1 binding fluorescence, higher = more signal.
Test [15] shares this target. Kind of test: small molecules binding Ca-loaded calmodulin-1 – biochemical, small-molecule microarray, Cy5-labelled CALM1, plus calcium, artefact control for SMM control-protein annotation, profiling panel (AID 1112).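 Further: score merges spot fluorescence with signal to noise from triplicate slides.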 The conditions noted are these: Cy5-CALM1 binding fluorescence, higher = more signal.
Test [16] can be described thus: probe aWnt5a binding to arrayed compounds – biochemical, biotinylated probe, 635/667 nm fluorescence, primary screen (AID 1113).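 Further: score merges 667 nm fluorescence intensity with signal-to-noise per printed feature.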 The conditions noted are these: small-molecule microarray, higher = more signal.
Test [17] can be described thus: probe aShh binding to arrayed compounds – biochemical, biotinylated probe, 635/667 nm fluorescence, primary screen (AID 1114).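 Further: probe is biotin-labelled aShh protein from a stem cell growth factor screen; measures binding of labelled protein to compounds printed on the slide; score merges feature fluorescence at 667 nm with signal-to-noise.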 The conditions noted are these: small-molecule microarray, higher = more signal.
Test [18] is described as follows: probe aNog binding to arrayed compounds – biochemical, biotinylated probe, 635/667 nm fluorescence, primary screen (AID 1115).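 Further: probe is biotinylated aNog protein used at 0.15 µg/mL for 1 h at 4 C; z-score combines 667 nm fluorescence of each spot with its signal to noise.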 The conditions noted are these: small-molecule microarray, higher = more signal.
In test [19] the target is Torsin-1A-interacting protein 1 (Homo sapiens) (UniProt Q5JTV8). Kind of test: compound microarray binding of lysate hLAP1 – cell lysate, small-molecule microarray, COS7 lysate, 635/667 nm fluorescence, primary screen (AID 1116). The note with it: 635 nm fluorescence, higher = more signal.
Test [20] addresses Alpha-bungarotoxin (Bungarus multicinctus) (UniProt P60615). Kind of test: compounds binding labelled alpha-BTX control protein – biochemical, small-molecule microarray, Alexa647 label, 635/667 nm fluorescence, artefact control for SMM control protein annotation, profiling panel (AID 1117). The note with it: alpha-BTX-A647 binding fluorescence, higher = more signal.

Epidermal growth factor receptor (Homo sapiens), sequence (P00533 whole entry, looked up): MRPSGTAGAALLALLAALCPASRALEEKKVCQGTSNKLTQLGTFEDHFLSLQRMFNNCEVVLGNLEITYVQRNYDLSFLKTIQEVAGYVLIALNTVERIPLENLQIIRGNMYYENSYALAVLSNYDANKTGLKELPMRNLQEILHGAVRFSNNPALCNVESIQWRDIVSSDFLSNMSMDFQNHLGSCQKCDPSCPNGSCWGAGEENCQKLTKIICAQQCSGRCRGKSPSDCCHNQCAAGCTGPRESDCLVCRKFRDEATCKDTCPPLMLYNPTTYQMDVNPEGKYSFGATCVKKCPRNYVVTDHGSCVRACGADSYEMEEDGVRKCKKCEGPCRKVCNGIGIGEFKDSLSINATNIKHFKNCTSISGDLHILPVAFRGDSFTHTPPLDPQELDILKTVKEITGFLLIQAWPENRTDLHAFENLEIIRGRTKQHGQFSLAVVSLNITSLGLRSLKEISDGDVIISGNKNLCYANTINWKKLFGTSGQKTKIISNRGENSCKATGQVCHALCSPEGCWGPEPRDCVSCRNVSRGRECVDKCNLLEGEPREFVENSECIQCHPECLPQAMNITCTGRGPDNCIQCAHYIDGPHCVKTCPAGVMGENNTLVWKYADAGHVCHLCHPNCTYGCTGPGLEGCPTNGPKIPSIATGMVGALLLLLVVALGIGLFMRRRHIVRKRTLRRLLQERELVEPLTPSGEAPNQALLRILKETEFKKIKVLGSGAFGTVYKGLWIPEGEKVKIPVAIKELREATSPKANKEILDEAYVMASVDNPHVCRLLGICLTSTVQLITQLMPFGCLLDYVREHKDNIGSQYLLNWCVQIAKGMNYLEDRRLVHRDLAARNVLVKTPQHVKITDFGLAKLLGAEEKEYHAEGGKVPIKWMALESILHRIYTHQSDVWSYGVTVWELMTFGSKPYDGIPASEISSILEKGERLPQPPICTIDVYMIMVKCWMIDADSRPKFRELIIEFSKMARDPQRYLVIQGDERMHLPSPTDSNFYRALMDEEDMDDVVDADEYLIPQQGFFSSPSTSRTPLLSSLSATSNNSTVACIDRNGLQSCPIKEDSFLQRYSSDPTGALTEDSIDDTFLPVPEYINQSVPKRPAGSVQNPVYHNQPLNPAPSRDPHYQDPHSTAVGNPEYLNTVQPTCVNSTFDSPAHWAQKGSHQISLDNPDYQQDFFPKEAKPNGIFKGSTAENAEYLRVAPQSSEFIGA
Torsin-1A-interacting protein 1 (Homo sapiens), sequence (Q5JTV8 whole entry, looked up): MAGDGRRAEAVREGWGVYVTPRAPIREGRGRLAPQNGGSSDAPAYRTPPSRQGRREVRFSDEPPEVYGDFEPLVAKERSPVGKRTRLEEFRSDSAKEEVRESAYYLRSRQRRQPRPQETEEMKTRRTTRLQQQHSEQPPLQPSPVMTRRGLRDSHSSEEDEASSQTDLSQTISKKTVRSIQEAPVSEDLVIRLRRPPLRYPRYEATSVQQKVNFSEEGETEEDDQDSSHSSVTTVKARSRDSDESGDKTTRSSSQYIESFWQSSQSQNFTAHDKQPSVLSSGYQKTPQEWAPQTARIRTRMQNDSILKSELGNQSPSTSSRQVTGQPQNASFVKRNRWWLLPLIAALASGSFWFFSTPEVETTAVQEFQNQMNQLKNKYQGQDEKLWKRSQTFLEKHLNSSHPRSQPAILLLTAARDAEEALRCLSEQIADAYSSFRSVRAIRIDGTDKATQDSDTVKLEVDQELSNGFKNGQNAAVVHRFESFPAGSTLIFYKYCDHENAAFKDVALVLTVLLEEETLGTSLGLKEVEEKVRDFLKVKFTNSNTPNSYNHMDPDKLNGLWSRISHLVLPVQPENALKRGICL
Fibroblast growth factor 10 (Homo sapiens), sequence (O15520 whole entry, looked up): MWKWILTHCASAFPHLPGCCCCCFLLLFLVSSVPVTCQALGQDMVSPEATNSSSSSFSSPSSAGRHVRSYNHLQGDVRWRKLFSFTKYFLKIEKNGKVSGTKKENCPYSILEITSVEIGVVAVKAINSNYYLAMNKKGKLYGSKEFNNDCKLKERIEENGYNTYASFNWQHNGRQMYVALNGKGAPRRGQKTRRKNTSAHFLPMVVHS
Left-right determination factor 2 (Homo sapiens), sequence (O00292 whole entry, looked up): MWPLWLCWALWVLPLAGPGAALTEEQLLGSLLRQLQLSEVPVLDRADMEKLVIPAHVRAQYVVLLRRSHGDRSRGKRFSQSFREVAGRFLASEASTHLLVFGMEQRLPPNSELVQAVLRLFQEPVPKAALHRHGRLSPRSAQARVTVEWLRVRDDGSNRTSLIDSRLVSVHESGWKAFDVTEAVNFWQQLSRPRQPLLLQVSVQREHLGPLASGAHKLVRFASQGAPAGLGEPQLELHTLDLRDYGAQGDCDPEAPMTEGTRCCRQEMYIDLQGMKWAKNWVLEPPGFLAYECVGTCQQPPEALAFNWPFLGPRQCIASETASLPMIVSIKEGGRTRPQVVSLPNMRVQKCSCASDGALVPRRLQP
Alpha-bungarotoxin (Bungarus multicinctus), sequence (P60615 whole entry, looked up): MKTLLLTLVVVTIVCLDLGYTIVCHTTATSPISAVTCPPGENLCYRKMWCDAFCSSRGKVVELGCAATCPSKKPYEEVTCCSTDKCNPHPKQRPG
Dickkopf-related protein 1 (Homo sapiens), sequence (O94907 whole entry, looked up): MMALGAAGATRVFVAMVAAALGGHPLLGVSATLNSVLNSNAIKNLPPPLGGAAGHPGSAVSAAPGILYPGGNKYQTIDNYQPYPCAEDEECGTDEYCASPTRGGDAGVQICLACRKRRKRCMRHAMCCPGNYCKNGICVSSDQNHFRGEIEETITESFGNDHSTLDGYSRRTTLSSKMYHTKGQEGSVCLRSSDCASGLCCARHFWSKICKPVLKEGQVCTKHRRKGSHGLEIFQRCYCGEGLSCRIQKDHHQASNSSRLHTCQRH
Follistatin-related protein 3 (Homo sapiens), sequence (O95633 whole entry, looked up): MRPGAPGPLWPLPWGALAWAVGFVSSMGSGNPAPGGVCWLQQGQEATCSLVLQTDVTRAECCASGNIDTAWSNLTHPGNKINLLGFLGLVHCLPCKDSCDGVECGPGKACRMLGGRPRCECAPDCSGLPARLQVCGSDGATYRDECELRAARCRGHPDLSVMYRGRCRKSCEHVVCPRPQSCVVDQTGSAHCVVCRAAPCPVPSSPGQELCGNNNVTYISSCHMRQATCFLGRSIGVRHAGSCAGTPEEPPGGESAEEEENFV

Consider `CCCCC(=O)N(CCN1CCOCC1)[C@@H]1CC(C(=O)NCCO)=C[C@H](Oc2c(I)cc(CO)cc2OC)[C@H]1O`, for which the composite z-score in test [1] was 0.787; in test [2], -0.309; in [3], -0.764; in test [5], 0.318; in test [6], 0.725; in test [7], 0.349. The composite z-score is 0.412 in [8]; 0.817 in test [9]; 0.0845 in test [10]; 0.33 in test [11]; 0.653 in [13]; -0.282 in test [14]. The composite z-score in test [15] was -0.598; in test [16] it was -0.19; in [17], -0.358; in test [18], -0.31; in [19], -0.0458; in test [20], 0.354. Moreover, the z-score in test [4] was 0.751 (inactive); in test [12] it was 0.282.
Consider `Cc1ccc(F)cc1S(=O)(=O)N[C@@H]1CCN(Cc2cccc3[nH]ccc23)C1`, for which the composite z-score in [1] is 0.245; in [2] it was -0.374; in test [3], -0.518; in test [5], 0.67; in [6], 0.67; in [7], 0.719. Further, the composite z-score in test [8] is 1.36; in test [9] it was 0.236; in test [10], 0.741; in test [11], -0.0347; in test [13], 0.682; in test [14], -0.517. The composite z-score in test [15] is -1.03; in [16], -0.0685; in [17] it was -0.153; in [18], -0.492; in [19] it was 0.852; in [20] it was 0.111. The z-score in test [4] is -0.44 (inactive); in [12], -1.57.
In the case of `CN1C(=O)C2C=CC(C(O)c3ccc(F)cc3)N(NC(=O)OC(C)(C)C)C2C1=O` (stereo not given), the composite z-score in test [1] is 0.578; in test [2] it was -0.066; in [3] it was 0.535; in [5], 0.45; in test [6], 0.336; in [7] it was -0.196. The composite z-score in test [8] is 0.15; in test [9] it was -0.767; in test [10] it was 0.471; in test [11] it was 1.36; in test [13], -0.205; in test [14], 0.989. The composite z-score in test [15] is 0.469; in [16], -0.109; in test [17] it was 0.265; in test [18] it was 1.12; in [19] it was -0.102; in [20] it was 0.613. Besides, the z-score in test [4] is 1.15 (inactive); in [12], -0.428.
For the molecule `COc1cc(NN2C(C(O)c3ccc(I)cc3)C=CC3C(=O)N(c4ccccc4)C(=O)C32)cc(OC)c1OC` (stereo not given), the composite z-score in [1] was found to be 0.913; in test [2], 0.763; in test [3], 1.04; in test [5], 1.17; in [6], 1.29; in test [7], 0.266. The composite z-score in [8] is 1.3; in test [9], -0.305; in test [10] it was 0.946; in test [11], 1.46; in test [13] it was 0.391; in [14], 1.85. The composite z-score in test [15] worked out at 0.663; in test [16], 0.136; in [17], 0.213; in [18], 1.23; in [19], 1.64; in test [20], 1.68. Further, the z-score is -0.329 (inactive) in [4] and -0.573 in test [12].
Turning to `[N-]=[N+]=Nc1ccccc1C[C@]1(C(=O)O)N=C(c2ccc(OCCCO)cc2)O[C@H]1c1ccccc1`, the composite z-score in test [1] was 1.71; in test [2], 0.336; in test [3] it was 0.724; in test [5], 0.143; in [6], 0.0096; in test [7] it was -0.839. Further, the composite z-score in test [8] is 0.195; in [9], -0.689; in test [10], 0.86; in test [11] it was 1.36; in test [13], -1.07; in test [14], 0.163. Moreover, the composite z-score in test [15] was 0.943; in test [16], 0.2; in test [17] it was -0.0337; in test [18], 0.564; in test [19] it was 0.764; in test [20], 0.618. The z-score in test [4] was -0.918 (inactive); in test [12] it was 0.939.
Consider `[N-]=[N+]=Nc1ccccc1[C@@H]1OC(c2ccc(OCCCO)cc2)=N[C@]1(Cc1ccccc1)C(=O)NCc1ccccc1`, for which the composite z-score in test [1] turned out to be 1.57; in [2], 1.24; in test [3], 1.37; in test [5], 1.02; in test [6] it was 1.06; in test [7] it was 0.0762. Moreover, the composite z-score in test [8] is 0.395; in test [9], 0.0944; in [10], 0.604; in test [11] it was 0.656; in [13], -0.0068; in test [14] it was 2.46. For the same molecule, the composite z-score in [15] was found to be 1.33; in test [16], 0.166; in [17], 0.628; in [18], 1.95; in [19], 2.27; in test [20], 2.92. The z-score in [4] is 0.459 (inactive); in test [12] it was -2.53.
